An excerpt weighted towards active compounds, which were near 2.4% of everything screened.
Cruzain inh noDet: qHTS Assay for Promiscuous and Specific Inhibitors of Cruzain (without detergent). purified cruzain, Z-FR-AMC fluorescence, no detergent. Potency, µM, for the others: max response, negative = inhibition, hits mostly inhibitors. actives 2.3% (n = 200,000). Cruzipain (Trypanosoma cruzi), P25779;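 further: plate controls were enzyme without inhibitor for no effect and buffer without enzyme for full effect; nearly all actives have a fitted effect of over 40% in size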
Target sequence (P25779 123-467 limits assumed): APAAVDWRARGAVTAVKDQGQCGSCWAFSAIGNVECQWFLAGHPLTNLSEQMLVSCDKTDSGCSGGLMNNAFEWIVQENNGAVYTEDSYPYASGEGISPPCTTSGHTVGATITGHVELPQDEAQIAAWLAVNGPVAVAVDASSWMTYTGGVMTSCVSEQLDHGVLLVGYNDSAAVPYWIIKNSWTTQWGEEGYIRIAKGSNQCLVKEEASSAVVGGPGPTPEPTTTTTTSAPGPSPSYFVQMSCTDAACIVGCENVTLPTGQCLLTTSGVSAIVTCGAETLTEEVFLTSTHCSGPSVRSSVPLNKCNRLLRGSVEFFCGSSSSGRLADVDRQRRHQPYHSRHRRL
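Purified cruzain at 1.5 nM, pre-incubated 15 min with compound at room temperature in 100 mM sodium acetate pH 5.5, 5 mM DTT, 0.00005% Triton X-100. Reaction started with 2 uM Z-FR-AMC; AMC fluorescence increase over 60 s gives rate.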
Cruzain inh Det: qHTS Assay for Promiscuous and Specific Inhibitors of Cruzain (with detergent); Potency, µM, without a hit: max response, negative = inhibition, usual class: inhibitors; purified cruzain, Z-FR-AMC fluorescence, 0.01% Triton; Cruzipain (Trypanosoma cruzi), P25779; AID 1478, 2009; actives 0.43% (n = 200,000);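 further: plate controls were neutral wells for no effect and buffer without enzyme for full effect; nearly all actives have a fitted effect of over 40% in size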
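Detergent-containing arm of a paired screen for aggregation-based inhibition: 0.01% Triton X-100 present. Cruzain at 1.5 nM cleaved 2 uM Z-FR-AMC at pH 5.5 with 5 mM DTT; AMC fluorescence gain over 60 s measured activity.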
The depositor's hits bear a star; ? = inconclusive. The call rests on the fitted dose curve; in most records, active means well fitted curve in the direction sought with a large enough effect; inconclusive means small, poorly fitted or top-dose-only effect, or another doubt; inactive means no such curve, though single readings can be large; an effect the other way counts as inactive or inconclusive. Potency means the concentration at half of the fitted maximal effect.

SMILES	Cruzain inh noDet	Cruzain inh Det
COc1ccc(-n2c(-c3ccccc3F)nc3c(cnn3-c3ccc(C)cc3)c2=O)cc1	-18%	-15%
C=C(C)CN=C1NN=C(c2cc(C)n(-c3ccc(C)cc3)c2C)CS1	7.9µM*	-6%
CCOC(=O)c1ccc(NC(=O)CSc2nc(-c3ccc(OC)cc3)cc(C(F)(F)F)c2C#N)cc1	-3%	0%
Cc1cc(C)c2nc3s/c(=C/c4ccccc4)c(=O)n3c2c1	-18%	3%
CC(C)CC(=O)OCc1cc(=O)n2nc(C3CCCCC3)sc2n1	7%	-3%
COc1ccccc1/C=C/c1nc(C#N)c(N(C)C)o1	?	14µM*
COCC(=O)Nc1ccc(Nc2ccccc2)cc1	25µM*	5%
CCc1cccc(NC(=O)C(Cc2ccccc2)NS(=O)(=O)c2cccs2)c1 (stereo not drawn)	3%	-10%
CCOC(=O)c1ccccc1NC(=O)COc1ccccc1-c1nnc(-c2ccccc2)o1	14%	-8%
Cc1c(C)n(Cc2ccccc2)c2ccc(C(=O)NCCc3ccccc3Cl)cc12	25µM*	2%
Cc1oc2ccc(O)c(CN3CCN(C)CC3)c2c1C(=O)Nc1ccc(C(C)C)cc1	-1%	-1%
COc1cccc(Nc2sc(C(=O)c3ccc(Cl)cc3)c(N)c2C(=O)NCc2ccc(C)cc2)c1	?	0%
Cc1ccc(-c2c(C(=O)Nc3ccc(F)c(F)c3)oc(=O)c3ccccc23)cc1	-7%	-4%
Oc1ccc2ccccc2c1/C=N/Nc1ccccc1	-7%	-6%
O=c1[nH]c(=O)n(-c2ccccc2)c(O)c1/C=C1/C(c2ccccc2)=Nc2ccccc21	-12%	-5%
c1ccc2c(c1)[nH]c1cnccc12	-15%	-10%
COc1ccc(NC(=O)C(=O)N/N=C/c2cc(C)n(-c3cccc(Cl)c3Cl)c2C)c(OC)c1	13µM*	-4%
CC1CCN(S(=O)(=O)c2ccc(S(=O)(=O)NCc3ccccc3)cc2)CC1	16µM*	4%
COc1ccc(/C=C/c2nc(-c3ccccc3O)n[nH]2)cc1	13µM*	-13%
CCCCn1c(CCNC(=O)CC)nc2ccccc21	-7%	0%
Oc1cccc2ccc(SSc3ccc4cccc(O)c4n3)nc12	-3%	-1%
CCC(C)(C)NC(=S)Nc1ccc(-c2nc3ccc(C)cc3s2)cc1	?	-2%
N#Cc1c(NC(=O)c2ccc(-c3ccccc3[N+](=O)[O-])o2)sc2c1CCCC2	?	2%
CCOc1cccc2sc(N3CCN(C(=O)c4ccc5c(c4)CCCC5)CC3)nc12	-17%	-23%
Cc1ccc(CNC(=O)c2cc3c(s2)-c2ccccc2SC3)cc1	?	-9%
SMILES	Cruzain inh noDet	Cruzain inh Det
Cc1cccc(C(=O)Nc2nnc(S(=O)(=O)N3CCCc4ccccc43)s2)c1	-4%	-2%
Cc1ccccc1Oc1ncnc2oc(-c3ccccc3)cc12	-5%	-8%
CCOc1cccc(NC(=O)C2CC(=O)N(C)C(=Nc3ccc(F)cc3)S2)c1 (stereo not drawn)	?	-13%
COc1ccc(C(=O)Nc2noc3ccccc23)cc1	-7%	-4%
COc1ccccc1OCCn1c(NC(=O)c2ccc(Cl)cc2)nc2ccccc21	3%	-2%
N#Cc1ccc(Oc2nc(C#N)cc(-c3ccccc3)n2)cc1	-23%	14µM*
CCc1c(C)c2ccc(O)c(CN3CCN(c4ccccc4)CC3)c2oc1=O	-14%	-6%
CCCCOC(=O)c1ccc(NC(=O)c2csnn2)cc1	-16%	-3%
COc1ccc(-c2nc3scc(CCNS(=O)(=O)c4ccc5c(c4)OCCO5)n3n2)cc1	9%	-6%
COCCNC(=S)NCCCNc1nc2cc3c(cc2cc1C#N)OCO3	?	18µM*
O=C(O)c1ccc(/C=N/NC(=O)c2cc(-c3cccs3)nc3ccccc23)cc1	13%	-10%
CC(=O)c1c(C)n([O-])c2ccc(C)cc2[n+]1=O	1.6µM*	0%
Nc1nnnn1/N=C/c1ccccc1OCc1ccc(Cl)cc1Cl	16µM*	14µM*
COc1ccc([N+](=O)[O-])cc1COc1cc(C)cc2oc(=O)cc(-c3ccccc3)c12	32µM*	0%
COc1cccc(-c2nnc(SCC(=O)N(C)C3CCCCC3)o2)c1	1%	-4%
COC(=O)c1c(-c2ccccc2)csc1NC(=O)CSc1ncnc2sc(C)c(C)c12	6.3µM*	-1%
COc1ccc(NC(=O)CCCn2nc(C)c3sc4ccccc4c3c2=O)cc1	-12%	-1%
COc1cc(NC(=O)Cn2c(=O)oc3cc(S(=O)(=O)N4CCCCCC4)ccc32)cc(OC)c1	-8%	-5%
O=C(CSC1=Nc2ccccc2N=C(c2ccc(F)cc2)C1)Nc1cc(F)ccc1F	11%	-2%
COCCCNC(=O)c1cc2cc(S(=O)(=O)N3CCCCC3)ccc2n1C	-2%	-1%
COc1ccc(NC(=O)CCc2nnc3n(Cc4ccccc4Cl)c(=O)c4ccccc4n23)cc1	3%	0%
COC(=O)c1ccc(NC(=O)COc2ccc(C3C(C#N)=C(N)Oc4c3ccc3ccccc43)cc2OC)cc1 (stereo not drawn)	7.9µM*	2%
O=C1CSC2(C(=O)N(Cc3ccccc3F)c3ccccc32)N1c1cccc(C(F)(F)F)c1 (stereo not drawn)	-5%	-11%
O=C(c1ccc(COc2ccc(F)cc2)o1)n1cc(Br)cn1	?	14µM*
CCOc1ccc(-c2nnc(SCC(=O)NCc3ccc(Cl)cc3)o2)cc1	20µM*	25µM*
SMILES	Cruzain inh noDet	Cruzain inh Det
CC(NC(=O)c1cc(-c2ccc(Br)cc2)on1)c1ccccc1 (stereo not drawn)	16µM*	7%
CCCOc1ccc(NC(=O)C2CC(=O)N/C(=N/N=C(C)/C=C/c3ccc(N(C)C)cc3)S2)cc1 (stereo not drawn)	25µM*	-16%
COc1ccc(CCNC(=O)CCn2c(=O)c3ccccc3n(Cc3ccccc3C)c2=O)cc1OC	-9%	-1%
O=c1n(Cc2ccc(Cl)cc2)c2sc3c(c2c2ncnn12)CCCC3	25µM*	-13%
CCOC(=O)c1c(-c2ccccc2)oc2ccc(OCc3ccc(C)cc3)cc12	10%	-1%
Cc1ccc(NC(=O)Cn2c(=O)n(Cc3nc(-c4ccccc4)no3)c(=O)c3ccccc32)cc1C	-21%	-3%
COc1ccc(OC)c(-c2cc(C(=O)Nc3sc4c(c3C#N)CCC(C)C4)c3ccccc3n2)c1 (stereo not drawn)	?	1%
CCCCN(Cc1cccs1)S(=O)(=O)c1cc(-c2cc(C)no2)ccc1C	-24%	-4%
COc1ccc(NC(=O)CN2CCN(S(=O)(=O)c3ccc(Br)cc3)CC2)cc1	12%	-2%
O=C(Nc1ccc(F)cc1)c1sc2cc(C(F)(F)F)cnc2c1-c1cccs1	25µM*	0%
c1ccc(C2Oc3ccccc3C3CC(c4cccs4)=NN32)cc1 (stereo not drawn)	-3%	-13%
O=C(CSc1nc(-c2cccs2)cc(C(F)(F)F)n1)NCc1ccco1	0%	-4%
Cc1ccc(Cn2c(CNS(=O)(=O)c3c(C)cc(C)cc3C)nc3cccnc32)cc1	-8%	-6%

Source: PubChem BioAssay (National Center for Advancing Translational Sciences (NCATS))
